Experimental data published in the supplement of paper PMC6555819.

Experiments:
Assay in all cases: PBM binding z-score (relative to random genomic background probes); higher = stronger binding; sequences stand for … in GC…GCGATTGACAGCGTAGAATGAAGG
[1] = tested on: PPARg:RXRa DBDmut IVT, anti-RXR (DBD mutation: RXRa K156A/R161A, NR concentration 270 nM, RXRa partner concentration 90 nM)
In short: (§1)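 Antibodies against each partner of ligand-free nuclear receptor dimers (one per run) detected binding on custom Agilent 4×180K protein-binding microarrays after 1 h incubation. The double-stranded probes had 34-nt variable regions carrying direct-repeat seeds, single-nucleotide variants, half-site ablations and random human genomic background sequences. Binding z-scores, from regression-normalized fluorescence, use the random background probes as reference.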

[2] = tested on: PPARg:RXRa IVT, anti-PPARg (NR concentration 270 nM, RXRa partner concentration 90 nM)
In short: as §1

[3] = tested on: PPARg DBDmut:RXRa IVT, anti-PPARg (DBD mutation: PPARg1 K132A/R137A, NR concentration 270 nM, RXRa partner concentration 90 nM)
In short: as §1

[4] = tested on: PPARg DBDmut IVT, anti-PPARg (DBD mutation: PPARg1 K132A/R137A, NR concentration 270 nM)
In short: as §1

[5] = tested on: PPARg homodimer (NR concentration 180 nM)
In short: as §1

[6] = tested on: PXR:RXRa (NR concentration 270 nM, RXRa partner concentration 90 nM)
In short: as §1

[7] = tested on: PXR homodimer (NR concentration 270 nM)
In short: as §1

[8] = tested on: RARa:RXR (NR concentration 270 nM, RXRa partner concentration 90 nM)
In short: as §1

[9] = tested on: RARa homodimer (NR concentration 270 nM)
In short: as §1

[10] = tested on: RARb:RXRa (NR concentration 270 nM, RXRa partner concentration 90 nM)
In short: as §1

[11] = tested on: RARb homodimer (NR concentration 270 nM)
In short: as §1

[12] = tested on: RARg:RXRa (NR concentration 270 nM, RXRa partner concentration 90 nM)
In short: as §1

[13] = tested on: RARg homodimer (NR concentration 270 nM)
In short: as §1

[14] = tested on: RXRa DBDmut IVT, anti-RXR (DBD mutation: RXRa K156A/R161A, NR concentration 90 nM)
In short: as §1

[15] = tested on: THRa:RXRa (NR concentration 90 nM, RXRa partner concentration 90 nM)
In short: as §1

[16] = tested on: THRa homodimer (NR concentration 90 nM)
In short: as §1

[17] = tested on: VDR:RXRa (NR concentration 270 nM, RXRa partner concentration 90 nM)
In short: as §1

[18] = tested on: VDR homodimer (NR concentration 270 nM)
In short: as §1

[19] = tested on: RXRa homodimer (NR concentration 180 nM)
In short: as §1

Sequence	PBM binding z-score [1]	PBM binding z-score [2]	PBM binding z-score [3]	PBM binding z-score [4]	PBM binding z-score [5]	PBM binding z-score [6]	PBM binding z-score [7]	PBM binding z-score [8]	PBM binding z-score [9]	PBM binding z-score [10]	PBM binding z-score [11]	PBM binding z-score [12]	PBM binding z-score [13]	PBM binding z-score [14]	PBM binding z-score [15]	PBM binding z-score [16]	PBM binding z-score [17]	PBM binding z-score [18]	PBM binding z-score [19]
TAGCCTAGGTCATTCAGGCGCCAGTATAGAAAGC	1.59	2.61	0.787	-0.107	1.85	1.68	-0.342	2.44	-0.00217	3.56	2.25	3.97	4.09	1.78	2.7	0.451	2.53	1.3	
GCATATAGGTAATTCAAGGTGAAAGTCCGATTGT	3.96	3.53	0.595	0.845	0.811	0.919	0.171	2.33	0.378	0.678	0.847	0.546	0.26	0.583		1.67		0.292	0.756
CTCGAAAGGGCGTGCTCAGGTGAGTATACCAAAC	-0.316	0.335	-0.537	-0.0248	-0.194	-0.0546	0.0968	0.278	-0.187	1.37	0.741	0.917	0.829	0.316	2.23	0.261		-0.046	
CCTACTGTGCCATTCAGAGGTCATTGATCATATG	3.76	3.54	0.945	0.536	2.73	4.89	2.63	4.4	1.62	3.08	4.39	4.2	2.75	1.79	3.38	2.43		3.56	
GCTCGGAGGACAAGGTCACAGCTTTGTCCGTAGA	0.831	3.16	0.822	-0.625	2.33	3.9	0.00215	4.35	0.243	4.21	3.72	4.76	4.75	1.17	3.79	3.04	3.47	1.96	
CCTACGGGGCCAAGGTCATTGATCAGTCAAAGCA	0.0794	1.73	-1.66	-0.738	2.31	3.58	0.818	3.78	-0.181	3.57	3.51	4.02	3.77	1.21	3.47	2.04		3.09	
GCTGCTAGGTCAACTGATGGTCAGCTAAAGCTCG	4.92	4.19	-0.0375	-1.12	1.55	1.66	-0.596	3	0.346	4.26	3.57	5.2	5.18	1.44	2.99	0.814	1.47	0.0317	
TAGCCTAGGTCATAGGGCCAGTATAGTACGCATC	1.41	2.83	0.326	-0.841	1.14	1.45	-0.088	2.37	-0.213	3.75	2.98	3.86	3.89	0.967	2.75	0.823		0.453	
AGTCAAAATTCACTAGGTAACGTAAGATTCAGCT	1.45	2.58	1.21	0.716	1.09	0.12	0.568	1.48	1.44	0.258	0.0175	0.434	0.425	0.24	0.806	0.608		0.272	
CTTAGTTGGTCAAGGTCACACACGCTATAGGTAC	4	4.92	0.864	1.4	2.76	4.35	2.79	4.4	2.07	4.35	4.53	4.9	5.2	2.05	4.43	4.65		3.96	
AGTCAAAGTTCATCTAGGTAACGAAAGATATGCT	0.744	4.11	1.97	1.3	3.18	5.26	6.53	4.34	2.16	5.15	3.88	5.82	6.19	4.79	3.24	0.383		5.04	
TCTAGTTGGTCGCGGAGGTCACACACGACGGGTA	1.54	2.37	0.402	0.328	2.9	4.16	1.42	4.39	1.29	3.38	3.92	3.94	3.62	0.932	3.45	2.74		2.63	
TCTAGTTGGTCATGGAGGTCACACACGACGGGTA	2.58	3.96	1.39	1.01	3.56	4.8	2.15	4.97	2.88	3.77	4.43	4.86	5.01	1.01	3.61	2.8		3.38	
CAAAGTAGGTCAAGAGGTCAAAGTCCGCTTCCCG	8.4	8.84	1.65	1.18	5.39	6.22	3.31	7.83	2.53	5.55	5.78	8.31	7.92	2.89	4.21	1.84		4.84	
CCTACTGGGCCATACAGAGGTCATTGATCATATG	4.36	4.21	1.03	0.445	4.53	5.28	2.92	5.24	1.8	3.12	3.98	4.45	3.22	0.759	3.15	1.47		4.19	
TGAATGACGTTAAAGATCAGGGAACGTGGCGTCG	-1.13	0.0329	0.97	0.284	-0.272	-0.444	-0.0558	-0.209	0.184	-0.171	-0.807	0.00646	0.113	-0.922	-0.478	-0.747		-0.61	
CCTAGTTGGTCAAGCTCACACACGCTATAGGTAC	1.68	1.17	0.0557	0.393	0.772	0.179	0.39	0.432	1.68	1.14	0.906	0.632	1.12	0.623	0.136	0.545	0.609	0.614	

Sequence	PBM binding z-score [1]	PBM binding z-score [2]	PBM binding z-score [3]	PBM binding z-score [4]	PBM binding z-score [5]	PBM binding z-score [6]	PBM binding z-score [7]	PBM binding z-score [8]	PBM binding z-score [9]	PBM binding z-score [10]	PBM binding z-score [11]	PBM binding z-score [12]	PBM binding z-score [13]	PBM binding z-score [14]	PBM binding z-score [15]	PBM binding z-score [16]	PBM binding z-score [17]	PBM binding z-score [18]	PBM binding z-score [19]
CCTAGTTGGTCAGGAGGCCACACACCGGATATGA	0.654	1.37	0.117	-0.424	0.805	-0.041	0.627	-0.174	0.55	1.23	1.51	0.776	1.23	-0.19	0.326	0.708		0.435	
CAAACTAGGTCACGAAAGGTCAAAGCCGAATGAC	8.59	8.71	2.62	1.68	7.54	6.89	3.03	7.57	4.36	5.74	5.98	8.01	8.56	2.11	5.07	2.55	6.5	3.58	
CCTACTGGGCCATTCAGAGGTTATTGATCATATG	4.41	3.71	0.418	0.252	0.658	0.724	0.159	0.877	0.171	0.712	1.19	1.1	0.495	0.368	0.915	0.14		0.749	
TAGCATAGGTCATGCGGGCCAGTATAGTGTCGGC	1	2.48	0.261	-0.165	1.08	2.83	0.0553	3.38	-0.53	4.13	3.46	4.99	4.91	0.439	2.55	-0.558		0.259	
CCTACTGGGGCACGAAAGGTCATTGATTCAGTGA	5.75	6.88	0.869	0.0108	3.09	5.68	1.16	5.47	0.333	4.41	4.81	4.75	4.85	0.748	4.03	0.632		2.34	
CGTCAAAGTTCAAGGCAACGTAACAGAAAGCAGC	0.106	1.35	-0.0637	0.203	2.24	3.56	1.41	2.87	0.477	4.98	3.41	5.02	6.02	3.97	1.72	-0.246		2.61	
ATATGCAGGTTATCGGGTCATTCAGTTTGCGCAT	4.84	5.2	2.48	0.956	2.06	3.99	7.38	4.1	0.986	2.51	2.95	3.29	2.2	1.56	3.49	2.55	5.27	4	
ATCGAATGGTCGTGAGGTGAGTATACAGAAAGGC	-0.654	0.348	0.375	-0.00822	0.181	-0.104	0.00681	0.113	0.259	0.464	0.456	0.502	0.684	-0.556	1.5	1.09		0.0134	
CAAACTAGGTCACAGAGGTTAAAGTCCGTGCGTA	8.23	9.05	7.06	4.73	2.92	4.74	3.84	4.65	1.69	4.62	4.34	5.36	5.64	2.38	4.12	2.1		3.13	
CCTTCTGGGCCATTCAGAGGTCATTGATCATATG	4.48	3.89	-0.117	0.751	2.03	4.77	2.46	4.25	0.112	3.25	4.13	4.56	3.3	1.38	3.31	1.51		3.47	
ATCGAAAAGTCGAAGGTGAGTATACCCACCCGAA	-0.679	0.2	0.0254	0.527	0.0253	-0.258	-0.0858	0.357	0.291	0.417	-0.251	0.436	0.586	-0.665	0.0744	-0.357		-0.0912	
CAAACTAGGTCACAGAGGTCAAACTCCGTGCGTA	8.63	8.81	2.84	2.43	5.38	6.91	12.1	7.81	3.49	5.52	5.75	7.7	7.96	3.78	4.66	3.37		7.66	
CCTACTGGGCGACGAAAGGTCATTGATTCAGTGA	1.64	2.57	-0.823	-0.515	1.98	4.56	0.841	4.47	0.351	3.75	4.11	4.14	3.31	0.216	3.13	0.124		1.38	
CCTACTGGGCCACGAAAGGTCCTTGATTCAGTGA	5.26	4.89	-0.745	-0.678	-0.351	-0.149	-0.492	0.131	-0.655	0.686	0.647	0.00978	0.301	-0.311	0.686	-0.289		-0.692	
ACTAGTTGGTCAGCTGAGGTCACACACAATTCGG	1.96	3.06	0.93	1.21	2.63	5.47	2.09	4.69	2.64	3.79	4.52	4.26	4.51	1.35	5.14	4.99	4.67	3.54	
ATATGTAGGTTACGTCCGGGTCATTCAGGCTATG	7.35	7.47	4.19	3.42	3.1	3.87	2.03	4.08	0.587	2.47	3.02	4.03	2.34	1.06	4.01	2.88		2.91	
